Only some compounds are listed: those with a hit (about 1.6% of all), similar ones and a draw of the others.
KCNQ2 block: KCNQ2 (rat) channel inhibition. O88943. CHO-K1 KCNQ2, FluxOR thallium flux, 20 min; hits give low values. B-score at 10 µM. 310,000 tested, 1.1% active. AID 2156;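 active = fluorescence ratio B-score at most minus 3 library SDs, with starting brightness B-score within 2 library SDs, cut at about -5.5 in these data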
Target sequence (O88943 whole entry, looked up): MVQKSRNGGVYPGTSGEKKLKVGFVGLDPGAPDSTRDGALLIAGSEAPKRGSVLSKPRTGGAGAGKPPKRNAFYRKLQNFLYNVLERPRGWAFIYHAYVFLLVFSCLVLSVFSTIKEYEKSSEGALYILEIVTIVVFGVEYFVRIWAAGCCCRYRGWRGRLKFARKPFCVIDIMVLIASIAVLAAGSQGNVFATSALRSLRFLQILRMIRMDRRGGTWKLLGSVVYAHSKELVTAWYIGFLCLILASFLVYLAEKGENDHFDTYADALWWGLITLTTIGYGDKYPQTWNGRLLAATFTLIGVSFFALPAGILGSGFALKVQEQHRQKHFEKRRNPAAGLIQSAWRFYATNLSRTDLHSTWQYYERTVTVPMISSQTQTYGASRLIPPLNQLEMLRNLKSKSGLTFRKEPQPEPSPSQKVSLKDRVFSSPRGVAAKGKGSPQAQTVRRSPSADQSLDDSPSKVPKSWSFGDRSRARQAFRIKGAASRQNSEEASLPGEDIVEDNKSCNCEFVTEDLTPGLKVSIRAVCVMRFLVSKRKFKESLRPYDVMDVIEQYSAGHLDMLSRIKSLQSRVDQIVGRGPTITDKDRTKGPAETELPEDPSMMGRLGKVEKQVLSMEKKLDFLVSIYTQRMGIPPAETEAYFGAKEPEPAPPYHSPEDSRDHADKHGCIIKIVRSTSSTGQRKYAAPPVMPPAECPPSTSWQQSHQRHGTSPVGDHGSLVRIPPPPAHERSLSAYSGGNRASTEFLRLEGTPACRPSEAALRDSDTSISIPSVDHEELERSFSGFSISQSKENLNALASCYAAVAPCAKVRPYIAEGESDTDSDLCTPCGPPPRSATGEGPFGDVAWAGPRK
KCNQ2 enhance: KCNQ2 (rat) channel potentiation | CHO-K1 KCNQ2, FluxOR thallium flux fluorescence; hits give high values | B-score at 10 µM | 310,000 tested, 0.54% active | AID 2239;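 active = fluorescence ratio B-score at least 3 SD of library B-scores, with initial fluorescence B-score within 3 of them, cut at about 5.3 in these data; same plate scores as AID 2156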;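 note: B-score of peak minus minimum over baseline fluorescence ratio after K+ and Tl+ stimulus; positive B-score means potentiation of KCNQ2 with more thallium influx and brighter signal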
KCNQ2 inh conf: confirmation of rat KCNQ2 potassium channel inhibitors | shares compounds with KCNQ2 block | KCNQ2-expressing cells, thallium flux, inhibition; hits give low values | activity change, negative = inhibition, % at 10 µM | 1,000 tested, 57% active | AID 493025
KCNQ1 spec: KCNQ2 inhibitor that also affects human KCNQ1 channel | shares compounds with KCNQ2 block | KCNQ1-expressing cells, FluxOR thallium flux fluorescence; hits give low values | activity change, negative = inhibition, % at 10 µM | 1,000 tested, 15% active | AID 493026;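 active = activity change at least 3 SD of negative controls below their mean in both duplicate wells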;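 note: CHO cells stably transfected with KCNQ1 and depolarized by potassium stimulus; peak minus minimum fluorescence over baseline after thallium addition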
CHO parental ctr: activity in parental CHO cells lacking KCNQ2. shares compounds with KCNQ2 block. thallium flux counter-screen; hits give low values. activity change, % at 10 µM. 1,000 tested, 14% active. AID 493029
KCNQ2 inh confirm: blocks rat KCNQ2 current in automated patch clamp; shares compounds with KCNQ2 block; 550 tested, 49% active; calls only at 10 µM; KCNQ2-expressing cells
Numbers stand for hits; - = inactive; . = no result shown; + = active, no number. Unless noted, the rule behind the calls is not given here.

SMILES | KCNQ2 block | KCNQ2 enhance | KCNQ2 inh conf | KCNQ1 spec | CHO parental ctr | others
CCCC[C@H]1COCCS(=O)(=O)N1Cc1cccc([N+](=O)[O-])c1 | - | - | . | . | .
CC(C)(C)c1ccc(C(=O)CC(=O)c2cc(Cl)ccc2O)cc1 | - | - | . | . | .
COc1ccc(-n2c(=O)c3c4c(sc3n(CC(=O)Nc3cc(C)[nH]n3)c2=O)CCCC4)c(OC)c1 | -6.7 | - | - | - | -
CCC(Oc1ccccc1)C(=O)Nc1cc(C(F)(F)F)ccc1N1CCOCC1 (stereo not given) | -7 | - | - | - | -
COc1ccc(-n2c(=O)c3c4c(sc3n(CC(=O)NCC3CCCO3)c2=O)CCCC4)c(OC)c1 (stereo not given) | - | . | . | . | .
CCc1ccc(C(C)NC(=O)/C(C#N)=C\c2cn[nH]c2-c2ccccc2)cc1 (stereo not given) | -9.06 | - | - | - | -
Cc1ccc(/C=C2/C(=O)ON=C2c2ccccc2)o1 | -9 | - | -24% | - | - | KCNQ2 inh confirm=-
CCC(C)(C)NC(=O)C(c1ccccc1Cl)N(Cc1cccnc1)C(=O)CCC(=O)Nc1cc(C)on1 (stereo not given) | - | - | . | . | .
Cc1cccc(/C=N/n2c(C3CCCCC3)n[nH]c2=S)c1 | - | . | . | . | .
Cc1nc2c(-c3ccccc3)c(C)nn2c(N)c1-c1ccccc1 | -7.46 | - | -34.0% | - | - | KCNQ2 inh confirm=-
CC(C)(C)OC(=O)N1CCC[C@H]1c1nnc(SCc2c(Cl)cccc2Cl)o1 | - | . | . | . | .
CCN(CC)C(=O)c1sc(N2C(=O)Nc3ccccc3N2O)c(C(=O)OC)c1C | - | . | . | . | .
Cc1nc(N2CCC(C)CC2)c2oc3ccccc3c2n1 | - | . | . | . | .
CC(C)NC(C(=O)Nc1cc(Cl)cc(Cl)c1)c1ccccc1 (stereo not given) | -8.1 | - | -36% | - | - | KCNQ2 inh confirm=-
O=C(CCN1CCOCC1)c1ccc(Br)cc1 | -7.4 | - | -47% | -50% | -36% | KCNQ2 inh confirm=-
NC(=O)c1ccccc1OC1CCC1 | - | . | . | . | .
CC1CCN(C(=O)CSc2nc3c(c(=O)n2C)SC(C)C3)CC1 (stereo not given) | - | . | . | . | .
COc1ccc(CCNC(=O)c2ccc3c(c2)N(Cc2ccc(F)cc2)CCS3)c(OC)c1 | -8.1 | - | - | - | -
CCN(CC)CCNCc1cc(Br)ccc1OCC(=O)NCc1ccccc1 | - | . | . | . | .
COc1cc2c(C(=O)N3CCN(c4ccccc4)CC3)c(C)oc2cc1Br | -7.4 | - | -37% | - | - | KCNQ2 inh confirm=+
COc1ccc(C(=O)OC2CCN(c3ncc(C(F)(F)F)cc3Cl)CC2)cc1 | -8.7 | - | - | - | -
CCCn1c(N)c(N(CCOC)C(=O)c2ccccc2)c(=O)[nH]c1=O | - | - | . | . | .
S=C(Nc1cc(Cl)cc(Cl)c1)N1CCN(c2ccccn2)CC1 | - | . | . | . | .
Cc1ccc(-c2nnc(N3CCN(C(=O)COc4ccccc4)CC3)c3ccccc23)cc1 | -7.6 | - | -27% | - | - | KCNQ2 inh confirm=+
O=C(Nc1ccncc1)c1cc(-c2cccc(Br)c2)nc2ccccc12 | - | - | . | . | .
SMILES | KCNQ2 block | KCNQ2 enhance | KCNQ2 inh conf | KCNQ1 spec | CHO parental ctr | others
COc1cccc(CN(C)C(=O)/C=C/c2ccc(S(=O)(=O)N3CCCCCC3)cc2)c1 | - | . | . | . | .
CC1(C)Cc2c(cnn2-c2cccc(F)c2)C(NC(=O)CSc2ccccn2)C1 (stereo not given) | - | . | . | . | .
CCn1c(COc2cccc(OC)c2)nnc1SCC(=O)Nc1cc(OC)ccc1OC | - | . | . | . | .
CCn1c(O)c(N=NC(=O)C(O)c2ccccc2)c2ccccc21 (stereo not given) | - | . | . | . | .
Cc1[nH]n2cnnc2c(=O)c1Br | - | - | . | . | .
O=C(N1CCN(c2cccc(Cl)c2)CC1)C1(S(=O)(=O)c2ccc(Cl)cc2)CC1 | - | . | . | . | .
COc1cccc(C(=O)NCC(c2ccco2)N2CCc3ccccc3C2)c1 (stereo not given) | - | . | . | . | .
O=C1c2ccccc2NC(c2ccc(O)cc2)N1c1ccccc1 (stereo not given) | - | - | . | . | .
O=C(Nc1ncc([N+](=O)[O-])s1)c1cccc([N+](=O)[O-])c1 | - | - | . | . | .
COc1cc2c(cc1OC)C(C)N(C(=O)c1cc3c(s1)-c1c(C)cccc1OC3)CC2 (stereo not given) | -6.7 | - | -36% | - | - | KCNQ2 inh confirm=+
O=C(C(=O)N1CCOCC1)c1cn(CCOc2ccccc2)c2ccccc12 | - | . | . | . | .
CCn1ncc(NC(=S)NCCc2ccc(OC)c(OC)c2)c1C(N)=O | - | . | . | . | .
